High-throughput results as filed in PubChem.
USP28 block: inhibitors of human USP28 deubiquitinase; Q96RU2; inhibition, % at 25 µM; purified USP28, Ub-rhodamine cleavage fluorescence, 30 min; hit rate 3% among 47,000
USP17 block: blocks human USP17 ubiquitin-rhodamine cleavage; A8MUK1; purified USP17, Ub-rhodamine cleavage fluorescence, 3 h; inhibition, % at 50 µM; hit rate 6.5% among 47,000
USP30 block: blocks human USP30 ubiquitin-rhodamine cleavage | Q70CQ3 | purified USP30, Ub-rhodamine cleavage fluorescence | inhibition, % at 25 µM | hit rate 5.3% among 47,000
USP10 inh: inhibitors of human USP10 deubiquitinase; Q14694; purified USP10, Ub-rhodamine fluorescence, 60 min; inhibition, % at 20 µM; hit rate 1.1% among 47,000; AID 1645856
Target sequence (Q14694 whole entry, looked up): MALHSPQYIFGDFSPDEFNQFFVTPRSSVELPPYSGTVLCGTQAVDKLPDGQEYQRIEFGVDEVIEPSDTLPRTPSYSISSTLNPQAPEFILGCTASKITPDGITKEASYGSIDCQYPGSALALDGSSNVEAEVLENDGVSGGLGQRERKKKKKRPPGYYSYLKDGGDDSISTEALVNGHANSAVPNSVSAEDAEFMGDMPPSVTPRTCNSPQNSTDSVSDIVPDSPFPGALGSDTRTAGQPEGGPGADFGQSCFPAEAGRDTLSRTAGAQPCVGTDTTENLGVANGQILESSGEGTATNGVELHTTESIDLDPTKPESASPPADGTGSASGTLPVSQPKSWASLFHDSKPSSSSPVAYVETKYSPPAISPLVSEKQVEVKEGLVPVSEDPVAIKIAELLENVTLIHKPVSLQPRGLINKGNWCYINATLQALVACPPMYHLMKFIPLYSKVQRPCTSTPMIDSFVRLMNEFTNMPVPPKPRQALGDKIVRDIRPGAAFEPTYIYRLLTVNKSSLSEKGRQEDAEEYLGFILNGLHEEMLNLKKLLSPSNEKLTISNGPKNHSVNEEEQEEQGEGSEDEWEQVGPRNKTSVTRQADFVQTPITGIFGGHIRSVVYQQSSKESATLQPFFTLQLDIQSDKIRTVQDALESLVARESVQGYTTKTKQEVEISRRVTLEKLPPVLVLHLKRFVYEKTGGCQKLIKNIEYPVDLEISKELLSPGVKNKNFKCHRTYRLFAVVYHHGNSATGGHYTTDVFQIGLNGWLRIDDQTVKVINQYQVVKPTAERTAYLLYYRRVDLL
USP8 block: human USP8 deubiquitinase inhibition; purified USP8, Ub-rhodamine cleavage fluorescence, 30 min; inhibition, % at 20 µM; hit rate 4.2% among 47,000
Each line names hits and unclear results; the compound was inactive in the other large screens. A selection: hits, their analogues and other compounds. The true share with any hit is near 13%. Rule as the data show it: active = inhibition above about 30%; inactive = the rest.

O=C(CCCCn1c(=O)c2ccccc2n(CC(=O)NCCC2=CCCCC2)c1=O)NCc1ccc2c(c1)OCO2	USP17 block 33 (no result: USP28 block, USP30 block)
Cc1c(Cl)cccc1S(=O)(=O)N1CCCN(CCn2cccn2)CC1	none
CC(=O)Nc1ccc(C)n(CC(=O)NC2CCCCC2)c1=O	none (no result: USP17 block)
Cc1nc2nc[nH]n2c(=O)c1CCC(=O)Nc1cc(Cl)cc(Cl)c1	none
Cc1ccccc1Cn1cc(S(=O)(=O)N2CCCC2)ccc1=O	none
O=C(Cn1cncc(-c2nc(-c3ccccc3)cs2)c1=O)Nc1ccc(F)cc1F	USP8 block 41.4
CC1C(=O)N2CCCc3cc(NC(=O)c4ccc(F)cc4)cc1c32 (stereo unspecified)	none
COc1ccccc1NC(=O)N(C1=NCCC1)c1ccc(C)cc1	none
CC(=O)Nc1cccc(NC(=O)COc2cccc3ccc(N4CCCC4)nc23)c1	USP17 block 53.4
Cc1ccc(NC(=O)Cn2cncc(-c3nc(-c4ccccc4)cs3)c2=O)cc1F	USP10 inh 33.4, USP8 block 40.8
O=C(Oc1ccccc1)C1CCN(S(=O)(=O)c2ccc3c(c2)OCCCO3)CC1	none
COc1cc(C2CC(=O)Nc3n[nH]c(-c4ccccc4)c32)cc(OC)c1OC (stereo unspecified)	none
Cc1cc(C(F)(F)F)n(-c2ccc(NC(=O)Nc3cccc(C(F)(F)F)c3)cc2)n1	USP28 block 43, USP17 block 39, USP10 inh 30
O=C1COc2ccc(NC(=O)c3cnn(Cc4ccccc4)c3)cc2N1	USP17 block 63.2
Cc1sc2nc(C(C)C)n(C3CCN(C(=O)C4CCCO4)CC3)c(=O)c2c1C (stereo unspecified)	none
NC(=O)C1(N2CCCCC2)CCN(C(=O)c2ccc3c(=O)n(CCc4ccccc4)c(=O)[nH]c3c2)CC1	none
COc1ccc(NC(=O)COc2cccc3c2CCN(Cc2cccnc2)C3=O)c(OC)c1	none
COCCn1c(C(=O)Nc2ccccc2Cl)cc2c(=O)n(C)c(=O)n(C)c21	USP17 block 36
COc1ccccc1C(=O)NCc1nc2ccccc2n1Cc1cc(C)ccc1C	USP17 block 67.1, USP30 block 70.6
COc1ccccc1-c1noc(-c2nn(-c3ccc(C)c(C)c3)ccc2=O)n1	none
O=C(CCSc1ccccc1)Nc1ccc(-c2nc3ccccc3o2)cc1	none
COc1ccccc1CNC(=O)c1ccc(CSc2nc3ccncc3n2Cc2ccccc2)cc1	USP28 block 30.6, USP17 block 40.4, USP30 block 55.7
O=C(NCCc1ccccc1)c1nc(-c2ccc3cc[nH]c3c2)no1	USP17 block 48
CN1[C@@H](CCC(=O)N2CCN(c3ccccn3)CC2)CNC(=O)[C@@H]2[C@H]1CCN2Cc1ccc(O)cc1	USP28 block 56, USP30 block 46, USP8 block 73
O=C(C[C@@H]1CCN2C[C@@H]1CCCOc1ccccc1CN(C(=O)Nc1ccccc1)CC2=O)N1CCOCC1	USP28 block 74, USP17 block 75, USP30 block 79
COCCN1C[C@@H](C)[C@@]2(COCCN(C(=O)c3cccc(C)n3)C2)C1	none
CCCCC/C=C/c1c(O)cc(CC=C(C)C)c(O)c1C=O	none
Cc1cccc(N2CCCn3c2nc2c3c(=O)n(CCc3ccccc3)c(=O)n2C)c1	none
Cc1nc(N2CCCCC2)c2oc3ccc(Cl)cc3c2n1	none
Cc1ccsc1C(=O)N1CCC(Nc2ncnc3c2CCC3)CC1	none
O=C(Cn1ccc2ccc([N+](=O)[O-])cc21)NCc1ccc2c(c1)OCO2	none
c1ccc2c(-c3nc(C4CC4)no3)nnc(NC3CCCC3)c2c1	USP28 block 35.7, USP30 block 38.6
Cc1ccc(CC(=O)Nc2ccc(C)cc2-c2n[nH]c(C3CC3)n2)cc1	USP10 inh 30, USP8 block 64
Cc1ccc(CNC(=O)CCc2csc(NC(=O)c3ccc(=O)[nH]c3)n2)cc1	USP30 block 32.7
CCc1ccc(NC(=O)Cn2cnc3c(nc4n3CCCCC4)c2=O)cc1	none
CCN(c1ccc(OC)cc1)S(=O)(=O)N1CCCC(C(=O)NCc2ccccc2)C1 (stereo unspecified)	none
Cc1ccc(CNC(=O)c2nn(C)c3c2CCc2sccc2-3)cc1	USP28 block 35.9, USP30 block 33.0 (no result: USP17 block)
Cc1nc(-c2ccc(C)c(S(=O)(=O)Nc3cccc(C#N)c3)c2)cs1	none
COc1cccc(CN2CCC3(CC2)OCCc2cnc(C)nc23)c1	none
CSc1cccc(NC(=O)CCc2ccc3nc(NC(C)=O)sc3c2)c1	USP30 block 53.8
CC(C)(Oc1ccc(Cl)cc1)C(=O)N1CC(c2nc(-c3ccc[nH]c3=O)no2)C1	none
Cn1cncc1-c1nnc([C@H]2CCN(Cc3ccccc3F)C2)o1	none
COc1ccc(NC(=O)Cn2c(=O)n(CCCCC(=O)NCc3ccco3)c(=O)c3ccccc32)cc1Cl	USP10 inh 59.2
COc1cccc(NC(=O)CCCSc2nc3ccccc3[nH]2)c1	USP28 block 37
Cc1ccc(Cn2cnc3c(nnn3-c3cccc(F)c3)c2=O)cc1	USP17 block 47, USP8 block 42
Cn1nc(C2CCN(C(=O)COc3ccccc3F)CC2)c2nccnc21	none
Cc1ccc2cc(CCNC(=O)c3cccc(Br)c3)c(=O)[nH]c2c1	USP17 block 67
COc1cc(N)c(Cl)cc1C(=O)OCC(=O)c1ccc2c(c1)OCCO2	USP28 block 54.5
Cc1ccccc1NS(=O)(=O)c1cc2[nH]c3c(c2cc1C)C(=O)CCC3	USP28 block 57, USP17 block 58, USP30 block 69, USP8 block 40
Cc1nccn1-c1cncc(C2CCCN2C(=O)Cc2c[nH]c3ccccc23)n1 (stereo unspecified)	none
CCC(C)C1C(=O)N2NCCCC2C(=O)N2NCCCC2C(=O)N(C)C(Cc2ccccc2)C(=O)N2CCCC2C(=O)NC(Cc2ccccc2)C(=O)N1O (stereo unspecified)	none
CNC(=O)c1sc2ccccc2c1C1CCN(S(=O)(=O)N2CCOCC2)C1 (stereo unspecified)	none
Cn1nc(C(=O)N2CCC(c3ccccc3)C2)c2c1-c1ccsc1CC2 (stereo unspecified)	USP17 block 45.7, USP30 block 32.2, USP8 block 73.5
O=C(Cn1c(=O)n(-c2ccccc2)c(=O)c2ccc(C(=O)NCc3ccc4c(c3)OCO4)cc21)NCCC1=CCCCC1	USP28 block 41, USP17 block 33, USP30 block 56, USP10 inh 32, USP8 block 75
O=C(O)c1ccc(C(=O)Nc2ccc(SCC(=O)N3CCc4ccccc43)cc2)c(C(=O)O)c1	none
CC(C)COc1ccc(C(=O)Oc2ccc(-n3cnnn3)cc2)cc1	USP8 block 37
Cc1cc(NC(=O)Cn2c(=O)n(CCC(=O)N3CC=C(c4ccccc4)CC3)c(=O)c3ccccc32)n[nH]1	USP8 block 68
Cc1ccc(NC(=O)c2cn(CC(O)c3ccc4c(c3)OCO4)nn2)cc1 (stereo unspecified)	USP17 block 46, USP30 block 47
O=C(Nc1ccc2cn[nH]c2c1)c1cc(-c2ccco2)on1	USP8 block 41
CCN(C(=O)c1cnc2ccccc2n1)c1ccccc1	none
CCc1cc(C(=O)c2ccc(OC)cc2)c(NC(=O)CSc2nnc(-c3cccs3)n2C)s1	USP17 block 61.3 (no result: USP28 block, USP30 block)
N#Cc1c(-c2ccc(Cl)cc2)cc(-c2cccs2)nc1N	USP17 block 38.2
Nc1c(C(=O)c2ccco2)sc2c1c(=O)[nH]c(=O)n2Cc1ccc2c(c1)OCO2	USP8 block 54
